Data reported in PubChem BioAssay (NCI).
About 83,000 compounds went through this panel and 20% of them were active in at least one assay; those are over-represented in the sample as a whole.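 Step 1: grow cells in 96-well plates. Step 2: add test compound at a single concentration. Step 3: incubate 48 h. Step 4: record percent growth.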 The source made the active and inactive calls. The calls were made as follows: active = growth percent below 10; inactive = the rest.

How the values were obtained:
Assay in all cases: NCI-60 one-dose screen, 48 h (100 = growth as untreated, 0 = no growth, -100 = all killed)
Conditions in all cases: 10 µM
NCI-H23 lung = test system: NCI-H23 lung
NCI-H226 lung = test system: NCI-H226 lung
NCI-H460 lung = test system: NCI-H460 lung
HOP-92 NSCLC = test system: HOP-92 NSCLC
A549/ATCC NSCLC = test system: A549/ATCC NSCLC
786-0 renal = test system: 786-0 renal
COLO 205 colon = test system: COLO 205 colon
NCI-H522 lung = test system: NCI-H522 lung

Measured: growth

Cc1cc(C(C#N)c2ccc(Cl)cc2)c(Cl)cc1NC(=O)c1cc(I)cc(I)c1O (stereo unspecified)
inactive: NCI-H23 lung 10.4% | NCI-H226 lung 45.4% | NCI-H460 lung 24.1% | A549/ATCC NSCLC 71.3% | 786-0 renal 20.8% | COLO 205 colon 53.5%
active: HOP-92 NSCLC -12.1%

CCOC(=O)c1cc(C(=O)c2ccc(Cl)cc2)n2ccc(-c3cc[n+](CC(=O)c4ccc(OC)cc4)cc3)cc12
active: NCI-H460 lung 3.93% | 786-0 renal 9.1%
inactive: NCI-H23 lung 88.2% | NCI-H226 lung 102% | HOP-92 NSCLC 67.8% | NCI-H522 lung 70.8% | A549/ATCC NSCLC 32.2% | COLO 205 colon 42.8%

CCCCc1oc2ccccc2c1C(=O)c1cc(I)c(OCCN(CC)CC)c(I)c1
active: NCI-H23 lung -38.9% | NCI-H226 lung -36% | NCI-H460 lung -76.7% | HOP-92 NSCLC -68.7% | A549/ATCC NSCLC 9.9% | 786-0 renal -90.5% | COLO 205 colon -79.8%

C[N+]1(CCCCC[N+]2(C)CCCC2)CCCC1
inactive: NCI-H23 lung 105% | NCI-H226 lung 83.8% | NCI-H460 lung 94.7% | HOP-92 NSCLC 74.6% | A549/ATCC NSCLC 76.2% | 786-0 renal 118% | COLO 205 colon 122%

CCN1CC(CCN2CCOCC2)C(C(c2ccccc2)c2ccccc2)C1=O (stereo unspecified)
inactive: NCI-H23 lung 105% | NCI-H226 lung 97.3% | NCI-H460 lung 108% | HOP-92 NSCLC 98.9% | A549/ATCC NSCLC 101% | 786-0 renal 114% | COLO 205 colon 110%

COc1ccc(Cc2cnc(N)nc2N)cc1OC
inactive: NCI-H23 lung 96.8% | NCI-H226 lung 99.1% | NCI-H460 lung 105% | HOP-92 NSCLC 90.1% | A549/ATCC NSCLC 101% | 786-0 renal 109% | COLO 205 colon 108%

COC(=O)C1OC1c1cc([N+](=O)[O-])ccc1OC (stereo unspecified)
inactive: NCI-H23 lung 93% | NCI-H226 lung 100% | NCI-H460 lung 109% | HOP-92 NSCLC 106% | NCI-H522 lung 110% | A549/ATCC NSCLC 103% | 786-0 renal 104% | COLO 205 colon 111%

CC(C)Cc1ccc([C@H](C)C(=O)O)cc1
inactive: NCI-H23 lung 105% | NCI-H226 lung 112% | NCI-H460 lung 106% | HOP-92 NSCLC 79% | A549/ATCC NSCLC 102% | 786-0 renal 106% | COLO 205 colon 113%

CN(C)CCOc1ccccc1NC1=C(Cl)C(=O)C(Nc2ccccc2OCCN(C)C)=C(Cl)C1=O
active: NCI-H522 lung -53.3% | COLO 205 colon -62%
inactive: NCI-H23 lung 64.1% | NCI-H226 lung 93.9% | NCI-H460 lung 99.2% | HOP-92 NSCLC 59.9% | A549/ATCC NSCLC 84.7% | 786-0 renal 74.8%

CCc1ccc(-c2ccc(-n3nc(C)c4c(N)nc(Cc5ccccc5)nc43)cc2)cc1
inactive: NCI-H23 lung 77.2% | NCI-H226 lung 56.6% | NCI-H460 lung 51.4% | HOP-92 NSCLC 47.2% | NCI-H522 lung 49.2% | A549/ATCC NSCLC 52.4% | 786-0 renal 46.6% | COLO 205 colon 95.3%

C/C(=C/CCC(C)[C@@H]1CC[C@]2(C)C3=C(CC[C@@]12C)[C@@]1(C)CCC(=O)C(C)(C)[C@@H]1CC3)C(=O)O (stereo partly specified)
active: NCI-H23 lung -78.3% | NCI-H226 lung -47.3% | NCI-H460 lung -80.7% | HOP-92 NSCLC -93.3% | NCI-H522 lung -69% | A549/ATCC NSCLC -56.2% | 786-0 renal -92% | COLO 205 colon -91%

O=C(CCCCCCC(=O)Nc1ccccc1)NO
inactive: NCI-H226 lung 48.9% | NCI-H460 lung 16.3% | 786-0 renal 23.2%
active: NCI-H23 lung 3.33% | HOP-92 NSCLC -10.4% | A549/ATCC NSCLC 7.25% | COLO 205 colon -62.8%

CC1/C=C/C=C/C=C/C=C/C=C/C=C/C=C/C(O[C@@H]2O[C@H](C)[C@H](O)[C@@H](O)[C@@H]2N)CC(O)C(C(=O)O)C(O)CC(=O)CC(O)CC(O)CC(O)CC(=O)CCCC(=O)CC(=O)OC1C(C)CC(C)C(O)CC(=O)c1ccc(N)cc1 (stereo partly specified)
active: NCI-H23 lung -96.5% | NCI-H226 lung -93% | NCI-H460 lung -81.8% | HOP-92 NSCLC -88.2% | A549/ATCC NSCLC -100% | 786-0 renal -94%

CN1CCN(C2=Nc3ccccc3Oc3ccc(Cl)cc32)CC1
inactive: NCI-H23 lung 105% | NCI-H226 lung 111% | NCI-H460 lung 105% | HOP-92 NSCLC 80.4% | A549/ATCC NSCLC 94.8% | 786-0 renal 87.4% | COLO 205 colon 96.9%

C[C@@H](O)[C@H]1C(=O)N2C(C(=O)O)=C(SCCN=CN)C[C@H]12
active: NCI-H23 lung -1.59% | NCI-H226 lung -34.7% | NCI-H460 lung 1.59% | HOP-92 NSCLC -8.43% | A549/ATCC NSCLC -14.9% | 786-0 renal 8.8% | COLO 205 colon -25.8%

O=C(N/N=C/c1ccc([N+](=O)[O-])cc1)c1ccccc1Nc1cccc(C(F)(F)F)c1
inactive: NCI-H23 lung 91.2% | NCI-H226 lung 95.2% | NCI-H460 lung 115% | HOP-92 NSCLC 61% | NCI-H522 lung 88.8% | 786-0 renal 73% | COLO 205 colon 131%
